Assay results taken from the supplement of paper PMC12494721.
Counter-ions that a name gives are not always drawn.

Assays:
Conditions in all cases: incubation time: 27 h, anaerobic, 37 °C;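 for the amine columns active = adjusted P below 0.05 in both replicates with a change the same way and a mean fold change under 0.8 or over 1.25; inactive = the rest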
[1] = tested on: Clostridium sporogenes DSM 1664; assay: growth (OD595) fold change vs plate DMSO controls (fold change (ratio)); higher = more growth
Outline: (§1)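 The reported measure is growth: the fold change against the median of DMSO controls on the plate. Absorbance at 595 nm from anaerobic 96-well mGAM cultures grown for 27 h at 37 °C was blank-subtracted, corrected for background with 20 µM compound solutions in water, and converted to OD with a calibration factor of 5. Fold changes above 1.5 appear as NA, and values are the mean of 2 biological replicates.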

Escherichia coli IAI1 [2] = assay: as above
Outline: as §1

[3] = tested on: Klebsiella aerogenes DSM 30053; assay: as above
Outline: as §1

[4] = tested on: Ruminococcus gnavus DSM 108212; assay: as above
Outline: as §1

[5] = tested on: Klebsiella aerogenes DSM 30053; assay: fold change of Histamine concentration vs plate DMSO controls (fold change (ratio)); higher = more amine produced, active = hit call of the paper (significant change in both replicates, either direction)
Outline: (§2)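 Extracts of whole anaerobic mGAM cultures were analysed for amines by LC–triple-quadrupole MS with dynamic MRM and external calibration curves, with drift corrected within batch. Four gut strains were grown at 37 °C for 27 h in 80 µL wells with compounds at 20 µM final, sweeteners at 50 µM final. Each value expresses fold change over plate DMSO controls. The average of 2 biological replicates is shown.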

[6] = tested on: Clostridium sporogenes DSM 1664; assay: fold change of Tryptamine concentration vs plate DMSO controls (fold change (ratio)); higher = more amine produced, active = hit call of the paper (significant change in both replicates, either direction)
Outline: as §2

[7] = tested on: Ruminococcus gnavus DSM 108212; assay: as above
Outline: as §2

Escherichia coli IAI1 [8] = assay: fold change of Putrescine concentration vs plate DMSO controls (fold change (ratio)); higher = more amine produced, active = hit call of the paper (significant change in both replicates, either direction)
Outline: as §2

[9] = tested on: Klebsiella aerogenes DSM 30053; assay: as above
Outline: as §2

Escherichia coli IAI1 [10] = assay: fold change of Cadaverine concentration vs plate DMSO controls (fold change (ratio)); higher = more amine produced, active = hit call of the paper (significant change in both replicates, either direction)
Outline: as §2

[11] = tested on: Klebsiella aerogenes DSM 30053; assay: as above
Outline: as §2

[12] = tested on: Ruminococcus gnavus DSM 108212; assay: fold change of 2-Phenylethylamine concentration vs plate DMSO controls (fold change (ratio)); higher = more amine produced, active = hit call of the paper (significant change in both replicates, either direction)
Outline: as §2

| SMILES | growth [1] | growth (Escherichia coli IAI1 [2]) | growth [3] | growth [4] | fold change of Histamine concentration [5] | fold change of Tryptamine concentration [6] | fold change of Tryptamine concentration [7] | fold change of Putrescine concentration (Escherichia coli IAI1 [8]) | fold change of Putrescine concentration [9] | fold change of Cadaverine concentration (Escherichia coli IAI1 [10]) | fold change of Cadaverine concentration [11] | fold change of 2-Phenylethylamine concentration [12] |
| --- | --- | --- | --- | --- | --- | --- | --- | --- | --- | --- | --- | --- |
| OC[C@H]1OC(O)[C@H](O)[C@@H](O)[C@@H]1O (stereo partly drawn) [Glucose/Dextrose] (50 µM) | 1.15 | 0.989 | 1.01 | 1.19 | 1.03 (inactive) | 1.01 (inactive) | 0.971 (inactive) | 0.982 (inactive) | 0.872 (inactive) | 1.11 (inactive) | 1.09 (inactive) | 0.935 (inactive) |
| COc1ccnc(C[S+]([O-])c2nc3cc(OC(F)F)ccc3[nH]2)c1OC (stereo not drawn) [Pantoprazole sodium] (20 µM) | 1.18 | 1.22 | 1 | 0.958 | 0.936 (inactive) | 1.05 (inactive) | 1.05 (inactive) | 1.25 (inactive) | 1.01 (inactive) | 0.98 (inactive) | 1.02 (inactive) | 1.07 (inactive) |
| C[C@H](CCc1ccccc1)NC[C@H](O)c1ccc(O)c(C(N)=O)c1 [Dilevalol] (20 µM) | 1.02 | 0.978 | 1.11 | 1.1 | 0.929 (inactive) | 1.04 (inactive) | 0.98 (inactive) | 1.02 (inactive) | 1.01 (inactive) | 0.974 (inactive) | 1.01 (inactive) | 1.01 (inactive) |
| CCCCc1cc2ccccc2c(OCCN(C)C)n1 [Dimethisoquin hydrochloride] (20 µM) | 0.969 | 1.01 | 1.1 | 0.962 | 0.872 (inactive) | 0.946 (inactive) | 0.91 (inactive) | 1.07 (inactive) | 0.983 (inactive) | 1.06 (inactive) | 0.994 (inactive) | 0.96 (inactive) |
| CCN[C@H]1CN(CCCOC)S(=O)(=O)c2sc(S(N)(=O)=O)cc21 [Brinzolamide] (20 µM) | 1.17 | 1.04 | 1 | 1.04 | 1 (inactive) | 1.02 (inactive) | 0.944 (inactive) | 1.05 (inactive) | 0.989 (inactive) | 1.01 (inactive) | 1 (inactive) | 0.899 (inactive) |
| OCC(CO)N[C@H]1C[C@](O)(CO)[C@@H](O)[C@H](O)[C@H]1O [Voglibose] (20 µM) | 1.03 | 1.05 | 1.03 | 1.17 | 1.02 (inactive) | 1.06 (inactive) | 1.06 (inactive) | 0.984 (inactive) | 0.99 (inactive) | 0.917 (inactive) | 1.01 (inactive) | 1.09 (inactive) |
| Cc1nc(C)c(Cl)c(O)c1Cl [Clopidol] (20 µM) | 1.18 | 1.01 | 1.04 | 1.14 | 1 (inactive) | 0.998 (inactive) | 1.01 (inactive) | 1.02 (inactive) | 0.991 (inactive) | 1.02 (inactive) | 0.985 (inactive) | 1.01 (inactive) |
| O=c1n(CCCN2CCN(c3cccc(Cl)c3)CC2)nc2ccccn12 [Trazodone hydrochloride] (20 µM) | 1.09 | 0.982 | 0.987 | 1.06 | 1.03 (inactive) | 0.988 (inactive) | 0.809 (inactive) | 1.01 (inactive) | 0.997 (inactive) | 0.982 (inactive) | 0.99 (inactive) | 0.799 (inactive) |
| CCc1cc(C(N)=S)ccn1 [Ethionamide] (20 µM) | 1.09 | 1.05 | 1.03 | 0.995 | 0.962 (inactive) | 1 (inactive) | 1.02 (inactive) | 1.05 (inactive) | 1 (inactive) | 1 (inactive) | 1.02 (inactive) | 1.01 (inactive) |
| N#C/C(=C1/SCC(c2ccccc2Cl)S1)n1ccnc1 (stereo not drawn) [Lanoconazole] (20 µM) | 0.991 | 0.983 | 1 | 1.1 | 0.945 (inactive) | 0.98 (inactive) | 0.982 (inactive) | 1.04 (inactive) | 1.01 (inactive) | 1.01 (inactive) | 1 (inactive) | 0.949 (inactive) |
| OCCN1CCN(CCCN2c3ccccc3C=Cc3ccccc32)CC1 [Opipramol dihydrochloride] (20 µM) | 1.12 | 0.948 | 0.983 | 0.902 | 1.03 (inactive) | 1.07 (inactive) | 1.02 (inactive) | 0.888 (inactive) | 0.994 (inactive) | 1.04 (inactive) | 0.98 (inactive) | 1.02 (inactive) |
| CC(C)C[C@H](NC(=O)[C@@H](O)[C@H](N)Cc1ccccc1)C(=O)O [Ubenimex] (20 µM) | 1.02 | 0.971 | 0.969 | 0.332 | 0.887 (inactive) | 1.15 (inactive) | 0.148 (active) | 1.04 (inactive) | 0.95 (inactive) | 0.936 (inactive) | 0.973 (inactive) | 0.168 (active) |
| CCn1nc(C(=O)O)c(=O)c2cc3c(cc21)OCO3 [Cinoxacin] (20 µM) | 0.547 | 0.0392 | 0.544 | 1.06 | 0.506 (active) | 0.724 (active) | 1 (inactive) | 0.749 (inactive) | 1.06 (inactive) | 1.61 (active) | 1.01 (inactive) | 1 (inactive) |
| CC(C)[C@H](N)C(=O)OCCOCn1cnc2c(=O)nc(N)[nH]c21 [Valacyclovir hydrochloride] (20 µM) | 1.06 | 0.958 | 0.98 | 0.538 | 1.09 (inactive) | 0.989 (inactive) | 1.02 (inactive) | 0.954 (inactive) | 1.03 (inactive) | 0.987 (inactive) | 0.999 (inactive) | 0.997 (inactive) |
| CC1=C(C)C(=O)C(C(CCCCCC(=O)O)c2ccccc2)=C(C)C1=O (stereo not drawn) [Seratrodast] (20 µM) | 0.927 | 0.998 | 1 | 0.979 | 1 (inactive) | 1.01 (inactive) | 0.908 (inactive) | 1.05 (inactive) | 1.02 (inactive) | 0.965 (inactive) | 1.01 (inactive) | 0.899 (inactive) |
| CC1=NN(c2ccccc2)C(=O)C1 [Edaravone] (20 µM) | 0.889 | 1.03 | 1.02 | 0.963 | 0.97 (inactive) | 0.939 (inactive) | 1.01 (inactive) | 1.03 (inactive) | 1.02 (inactive) | 0.986 (inactive) | 1.01 (inactive) | 0.984 (inactive) |
| CCN1CCCC(OC(=O)C(c2ccccc2)c2ccccc2)C1 (stereo not drawn) [Piperidolate hydrochloride] (20 µM) | 1.1 | 1.01 | 0.987 | 0.893 | 1.02 (inactive) | 1.07 (inactive) | 1.01 (inactive) | 1.02 (inactive) | 1 (inactive) | 1.02 (inactive) | 0.993 (inactive) | 1.06 (inactive) |
| CC(C)NCC(O)COc1ccc(CCOCC2CC2)cc1 (stereo not drawn) [Betaxolol hydrochloride] (20 µM) | 1.11 | 0.969 | 1.07 | 0.967 | 0.935 (inactive) | 0.955 (inactive) | 1 (inactive) | 1.02 (inactive) | 0.994 (inactive) | 0.99 (inactive) | 1 (inactive) | 1.01 (inactive) |
| COc1ccccc1OCC(O)CN1CCN(CC(=O)Nc2c(C)cccc2C)CC1 (stereo not drawn) [Ranolazine] (20 µM) | 1.13 | 1.01 | 1.13 | 0.994 | 0.957 (inactive) | 1.03 (inactive) | 1.03 (inactive) | 0.997 (inactive) | 1.01 (inactive) | 1.01 (inactive) | 1.01 (inactive) | 1.06 (inactive) |
| CC(C)(C)c1ccc(C(=O)CCCN2CCC(OC(c3ccccc3)c3ccccc3)CC2)cc1 [Ebastine] (20 µM) | 1.13 | 1 | 1.01 | 0.852 | 1.02 (inactive) | 0.991 (inactive) | 0.856 (inactive) | 1.02 (inactive) | 1 (inactive) | 1.01 (inactive) | 0.983 (inactive) | 1.02 (inactive) |
| CC(C)Cc1ccc(CC(=O)O)cc1 [Ibufenac] (20 µM) | 1.08 | 1.1 | 1.06 | 1.24 | 0.908 (inactive) | 1.04 (inactive) | 1 (inactive) | 1.06 (inactive) | 1.01 (inactive) | 0.994 (inactive) | 1.01 (inactive) | 0.976 (inactive) |
| CCN(CC)C(C)CN1c2ccccc2Sc2ccccc21 (stereo not drawn) [Ethopropazine hydrochloride] (20 µM) | 1.04 | 0.975 | 0.954 | 0.823 | 1.01 (inactive) | 1.03 (inactive) | 0.928 (inactive) | 1.05 (inactive) | 1 (inactive) | 1.04 (inactive) | 0.992 (inactive) | 0.984 (inactive) |
| CN[C@@H]1[C@@H](O[C@H]2O[C@H](CO)[C@@H](N)[C@H](O)[C@H]2O)OC2C[C@@H](N)[C@@H](O[C@H]3[C@H](O)[C@@H](O)[C@H](N)C[C@@H]3N)OC2[C@@H]1O (stereo partly drawn) [Apramycin] (20 µM) | 1.18 | 0.982 | 0.996 | 1.03 | 1.05 (inactive) | 0.998 (inactive) | 0.96 (inactive) | 1 (inactive) | 1.05 (inactive) | 1 (inactive) | 1.02 (inactive) | 0.905 (inactive) |
| c1ccc(C2CN3CCSC3=N2)cc1 (stereo not drawn) [Tetramisole hydrochloride] (20 µM) | 0.855 | 0.574 | 1.07 | 0.976 | 1.04 (inactive) | 0.939 (inactive) | 1.01 (inactive) | 1.33 (inactive) | 1.03 (inactive) | 2 (active) | 0.992 (inactive) | 1.03 (inactive) |
